Laboratory results as given in PubChem BioAssay AID1159580 (chemical genetic matrix, 2015).
Hit rate of the full screen: of about 5,500 compounds, about 2,000 (36%) were called active. Inconclusive results (about 18%) are left out. No stated cut-off is given here; in the data, active means normalized growth mostly below about 0.91 (no sharp cut-off); inconclusive means no clear call, values can overlap the other calls; inactive means mostly above about 0.92. The list shows a part of the results.

Experiment: chemical genetic growth profiling, strain panel (AID 1159580);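 further: tested at 20 µM; growth read once vehicle control cultures reached saturation at 30 °C; 1 = growth at the plate median or of vehicle wells; lower values mean less growth of the strain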
Settings: S. cerevisiae deletion strains, growth OD
[1] = locus YHR030C, strain SLT2, active compounds read low
[2] = locus YHR079C, strain IRE1, active compounds read low
[3] = locus YJL095W, strain BCK1, active compounds read low
[4] = locus YJR066W, strain TOR1, active compounds read low
[5] = locus YLR113W, strain HOG1, active compounds read low
[6] = locus YNL183C, strain NPR1, active compounds read low
[7] = locus YOR231W, strain MKK1, active compounds read low
[8] = locus YPL256C, strain CLN2, active compounds read low

Measured: normalized growth

COc1cc2c3cc1Oc1c(OC)c(OC)cc4c1[C@@H](Cc1cccc(c1)Oc1ccc(c(O)c1)C[C@@H]3N(C)CC2)N(C)CC4
inactive: [1] 1.02 | [2] 1.01 | [3] 0.994 | [4] 0.984 | [5] 0.968 | [6] 0.983 | [7] 1.03 | [8] 1.07

COc1ccc2cc1Oc1ccc(cc1)C[C@H]1c3c(cc4c(c3Oc3cc5c(cc3OC)CCN(C)[C@@H]5C2)OCO4)CCN1C
inactive: locus YAL021C, strain ccr4, active compounds read low 1.01 | locus YAL026C, strain drs2, active compounds read low 1.01 | locus YAL030W, strain snc1, active compounds read low 0.989 | locus YBL061C, strain skt5, active compounds read low 1.01 | locus YBR009C, strain hhf1, active compounds read low 0.959 | locus YBR023C, strain chs3, active compounds read low 1.01 | locus YBR171W, strain sec66, active compounds read low 0.982 | locus YBR231C, strain swc5, active compounds read low 0.959 | locus YBR279W, strain paf1, active compounds read low 0.992 | locus YCL011C, strain gbp2, active compounds read low 1.01 | locus YCL016C, strain dcc1, active compounds read low 1.03 | locus YCL061C, strain MRC1, active compounds read low 0.984 | locus YCL069W, strain vba3, active compounds read low 0.969 | locus YCR088W, strain abp1, active compounds read low 0.987 | locus YDL005C, strain med2, active compounds read low 0.983 | locus YDL040C, strain nat1, active compounds read low 0.982 | locus YDR001C, strain nth1, active compounds read low 0.989 | locus YDR069C, strain doa4, active compounds read low 0.979 | locus YDR137W, strain rgp1, active compounds read low 1.1 | locus YDR159W, strain sac3, active compounds read low 0.875 | locus YDR195W, strain ref2 0.942 | locus YDR297W, strain sur2, active compounds read low 1 | locus YDR334W, strain swr1, active compounds read low 0.963 | locus YDR335W, strain msn5, active compounds read low 1.01 | locus YDR392W, strain spt3, active compounds read low 0.743 | locus YEL003W, strain gim4, active compounds read low 0.975 | locus YEL037C, strain rad23, active compounds read low 0.969 | locus YEL061C, strain CIN8 (second series), active compounds read low 0.98 | locus YER015W, strain faa2, active compounds read low 0.994 | locus YER016W, strain bim1, active compounds read low 1.06 | locus YER111C, strain swi4, active compounds read low 0.997 | locus YER155C, strain BEM2 (second series), active compounds read low 0.874 | locus YFR010W, strain ubp6, active compounds read low 0.966 | locus YGL167C, strain pmr1, active compounds read low 0.976 | locus YGL173C, strain kem1, active compounds read low 0.961 | locus YGL227W, strain vid30, active compounds read low 0.996 | locus YGL240W, strain doc1, active compounds read low 0.962 | locus YGL253W, strain hxk2, active compounds read low 1.01 | locus YHR013C, strain ard1, active compounds read low 0.964 | locus YHR027C, strain rpn1, active compounds read low 0.996 | [1] 1.03 | [2] 1.08 | locus YHR142W, strain chs7, active compounds read low 1.03 | locus YJL092W, strain hpr5, active compounds read low 0.988 | locus YJL095W, strain BCK1 (second series), active compounds read low 0.989 | [3] 1.03 | locus YJL115W, strain asf1, active compounds read low 0.974 | locus YJL129C, strain trk1, active compounds read low 1 | locus YJL154C, strain vps35, active compounds read low 0.986 | locus YJL164C, strain tpk1, active compounds read low 0.962 | locus YJL166W, strain qcr8, active compounds read low 0.955 | locus YJL187C, strain SWE1, active compounds read low 1.01 | [4] 0.987 | locus YKL160W, strain elf1, active compounds read low 1.05 | locus YKR026C, strain gcn3, active compounds read low 0.964 | locus YKR091W, strain srl3, active compounds read low 0.99 | locus YLL001W, strain dnm1, active compounds read low 0.959 | locus YLL026W, active compounds read low 0.999 | locus YLL041C, strain sdh2, active compounds read low 0.977 | locus YLR027C, strain aat2, active compounds read low 1 | [5] 1.07 | locus YLR221C, strain rsa3, active compounds read low 0.997 | locus YLR258W, strain gsy2, active compounds read low 1 | locus YLR262C, strain YPT6 (second series), active compounds read low 1.04 | locus YLR320W, strain mms22, active compounds read low 0.922 | locus YLR342W, strain FKS1, active compounds read low 1.02 | locus YLR357W, strain rsc2, active compounds read low 0.934 | locus YLR370C, strain arc18, active compounds read low 0.999 | locus YLR384C, strain iki3, active compounds read low 1 | locus YML120C, strain ndi1, active compounds read low 0.969 | locus YMR058W, strain fet3, active compounds read low 0.978 | locus YMR125W, strain sto1, active compounds read low 1 | locus YMR129W, active compounds read low 0.971 | locus YMR205C, strain PFK2, active compounds read low 0.973 | locus YMR231W, strain pep5, active compounds read low 0.985 | locus YNL071W, strain lat1, active compounds read low 0.982 | [6] 0.951 | locus YNL209W, strain ssb2, active compounds read low 0.99 | locus YNL248C, strain rpa49, active compounds read low 1.02 | locus YNL322C, strain KRE1 (second series), active compounds read low 1 | locus YNR049C, strain mso1, active compounds read low 1 | locus YOR001W, strain rrp6, active compounds read low 0.953 | locus YOR070C, strain gyp1, active compounds read low 1 | locus YOR080W, strain dia2, active compounds read low 0.977 | locus YOR083W, strain WHI5, active compounds read low 1 | locus YOR106W, strain vam3, active compounds read low 1.04 | [7] 1.06 | locus YOR265W, strain rbl2, active compounds read low 1 | locus YOR270C, strain vph1, active compounds read low 1.06 | locus YOR290C, strain snf2, active compounds read low 1.04 | locus YPL051W, strain arl3, active compounds read low 1.04 | locus YPL078C, strain atp4, active compounds read low 1.03 | locus YPL106C, strain sse1, active compounds read low 0.949 | locus YPL240C, strain hsp82, active compounds read low 0.985 | [8] 1.07
